# Screens: PubChem, several laboratories
# Shn3 inh set2: inhibitors of Schnurri-3 3'UTR reporter in osteoblasts; Clone20 osteoblast Shn3 3'UTR firefly luciferase, 24 h; inhibition, % at 12.5 µM; 0.52% of 360,000 active;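 active = mean inhibition of at least 75% with every replicate also reaching 75%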;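 note: 0% = median of neutral control wells and 100% = pilot-screen positive control compound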
# Peg3 promoter: inhibitors of Peg3 promoter | HeLa PEG-Prom luciferase reporter, luminescence, overnight | inhibition, % at 20 µM | 1.7% of 360,000 active;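 active = inhibition of at least 50% at 20 µM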
# TRPM1 prom inh: inhibitors of MITF-driven TRPM1 promoter in melanoma cells. AID 488899. inhibition, % at 12.5 µM. 0.83% of 330,000 active. SK-MEL-5 TRPM1 promoter luciferase, 24 h;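 active = mean inhibition across replicates of 60% or more, whatever share of single replicates reaches that level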
# HIF-2a block: HIF-2a inhibition | 0.72% of 360,000 active | 786-0 RCC cells HIF-2a reporter, luciferase luminescence, overnight | AID 624352 | inhibition, % at 18.8 µM;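 active = inhibition of the luminescence signal of 40% or more relative to plate controls, in a single-dose primary screen at 18.75 µM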
# KKLEB cytotox: CF airway cell cytotoxicity counter-screen | KKLEB CF airway cells viability, ATPlite luminescence, overnight; hits give low values; cells stimulated with P. aeruginosa culture filtrate | activity change (cytotoxicity), % at 5 µM | 0.36% of 360,000 active;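 active = corrected activity change at or below -50% at 5 µM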
# CF NFkB block: cystic fibrosis NF-kB activation inhibition. KKLEB NF-kB-GFP reporter, PAF-induced, GFP fluorescence overnight. 0.86% of 360,000 active. inhibition, % at 5 µM;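 active = at least 50% inhibition at 5 µM, scaled per plate between neutral and stimulator controls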;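 note: PAF is a Pseudomonas aeruginosa culture filtrate used as stimulus; plate controls were PAF-stimulated DMSO wells for no effect and unstimulated DMSO wells for full effect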
# * = called active by the depositor; ? = inconclusive; . = not tested or not shown. The list is not random: actives were taken first. Their share in the collection is about 2.8%.
SMILES,Shn3 inh set2,Peg3 promoter,TRPM1 prom inh,HIF-2a block,KKLEB cytotox,CF NFkB block
Cc1cccnc1CN1CCN(C(=O)c2cc(COc3ccc4ncccc4c3)on2)CC1,88*,-4,9,11,8,3
Cc1sc2ncnc(Nc3ccccc3)c2c1C,.,-25,-23,-55,2,2
CCOc1cc(/C=N/NC(=O)c2ccc(=O)n(C)c2)ccc1O,-2,2,4,6,15,8
NC(=O)c1cc[n+](CC(=O)NC(=O)Nc2ccccc2)cc1,-47,-49,7,-16,-10,4
O=C(Nc1ccc([N+](=O)[O-])cc1)Nc1nc(-c2ccc(Cl)s2)cs1,?,69*,72*,13,-47,48
COCC(=O)OC1CCn2c1nc1c2C(=O)C(C)=C(NC(C)=O)C1=O (stereo not drawn),89*,85*,86*,24,-68*,91*
O=C(/C=C/Sc1ccccc1)c1ccccc1,68,79*,11,-53,-29,21
COc1ccc(C(=O)N2CCCC(C(=O)O)C2)c2ccccc12 (stereo not drawn),10,8,13,14,2,9
Cc1ccc(C(=O)/C=C/C(=O)c2ccc(C)cc2)cc1,38,112*,50,-34,-67*,78*
O=C(/C=C/c1ccccc1[N+](=O)[O-])c1ccccc1Br,22,96*,-10,38,-10,22
Cc1ccc(N2C(N)=C(C#N)C(c3cccnc3)C3=C2CC(C)(C)CC3=O)cc1 (stereo not drawn),0,17,8,0,2,0
CCN(CC)CCNCC(O)(c1ccc(Cl)cc1)c1ccc(Cl)cc1,-1,-1,4,-1,-6,-2
C[C@H]1[C@H](C)CC[C@]2(C(=O)O)CC[C@]3(C)C(=CC[C@@H]4[C@@]5(C)CC[C@H](O)C(C)(C)[C@@H]5CC[C@]43C)[C@H]12,-6,53*,4,5,-3,7
CC1CCN(Cc2cc(=O)oc3ccc4ccccc4c23)CC1,6,6,5,-4,2,-6
Oc1ccc(C[C@H]2CN([C@@H](Cc3ccccc3)CN3CCCC3CN3C(=S)NC[C@@H]3Cc3ccccc3)C(=S)N2CCc2ccccc2)cc1 (stereo partly drawn),.,.,.,-4,.,.
Cc1cc(NS(=O)(=O)c2ccc(NC(=O)c3cnc(Cl)c(Cl)c3)cc2)nc(C)n1,-3,-20,22,1,1,-13
COc1ccc(OC)c(/C=C/c2ccc3cccc(O)c3n2)c1,-3,83*,5,-95,5,-41
c1ccc(C[n+]2cccc3c4ccccc4ccc32)cc1,20,16,62*,6,0,-13
Cc1ccc(NC(=O)c2cnc(N3CCN(c4ccccn4)CC3)c3ccccc23)c(Br)c1,59,90*,38,19,-17,-13
CC(C)(C)c1ccc2c(c1)N(CC(=O)N1CCCC1)C(=O)CO2,-8,7,4,16,-4,18
Cc1[nH][nH]c(=O)c1C(c1c(C)[nH][nH]c1=O)c1cn(Cc2ccc(F)cc2)c2ccccc12,-2,64*,22,11,-14,15
O=c1ccc(-c2ccc([N+](=O)[O-])cc2)nn1-c1ccccc1,-8,3,-37,14,7,-28
C#CCOCCOCCOCCNc1nc(N2CCN(C(=O)CCCCCCCCCCNC(=O)[C@H](CCCCN)n3cc(C)nn3)CC2)nc(N2CCN(C(=O)CCCCCCCCCCNC(=O)[C@@H]([C@H](C)CC)n3cc(CCCCCN)nn3)CC2)n1,77,94*,105*,4,11,4
Cc1ccccc1C(=O)N1CCC(C(=O)Nc2ccc(S(=O)(=O)N3C(C)CCCC3C)cc2)CC1 (stereo not drawn),19,78*,7,6,-11,2
COC(=O)C1=C(C(=O)OC)[C@@H]2N(C)c3ccc(OC)cc3[C@@]23C[C@@H](C(=O)OC)N(C(=O)c2ccc(Br)cc2)C3=N1,34,79*,2,-9,-5,55*
SMILES,Shn3 inh set2,Peg3 promoter,TRPM1 prom inh,HIF-2a block,KKLEB cytotox,CF NFkB block
COc1ccc(C(CCNCc2ccc(OC)c(OC)c2)c2ccc(F)cc2)cc1 (stereo not drawn),-2,-1,6,13,9,-2
N/C(=N\OC(=O)Nc1ccccc1)c1ncc([N+](=O)[O-])s1,-1,24,68*,-19,-10,-9
CC(=O)NC1=C(N(C)C2CCS(=O)(=O)C2)C(=O)c2ccccc2C1=O (stereo not drawn),82,12,64*,11,-8,5
C=CCn1c(=O)c2ccccc2n2c(SC(C)C(N)=O)nnc12 (stereo not drawn),-1,-4,-19,15,4,6
N/C(=N\OCc1ccc([N+](=O)[O-])cc1)c1ccccn1,.,.,73*,.,.,.
CN(C)CCCNc1nc2cc(-c3ccc4c(ccn4C)c3)sc2c(=O)n1C,-98,-282,.,-293,4,-13
Cc1cc(C)cc(NC(=O)C2CCN(S(=O)(=O)c3ccc4c(c3)NC(=O)C(C)S4)CC2)c1 (stereo not drawn),10,42,1,10,0,16
COc1ccc(CC(=O)Nc2cccc(S(=O)(=O)N3CCCCCC3)c2)cc1OC,90*,19,31,21,-10,-2
COC(=O)Cn1ncc(N(C)Cc2ccccc2)c(Cl)c1=O,-69,-181,-68,-163,3,9
NC(=O)c1ccc(=O)n(Cc2ccc(Cl)cc2Cl)c1,-14,-5,-1,-25,9,0
Cc1ccc(C(=O)NC(=C(Cl)Cl)S(=O)(=O)c2ccc(Cl)cc2)cc1,12,58*,-6,40,-12,8
O=S(=O)(Nc1ncccn1)c1ccc(NC(=S)NCc2cccnc2)cc1,-4,8,-5,12,2,19
COc1cc(C(=O)O/N=C(\N)c2ccccn2)cc(OC)c1OC,-30,-25,-30,-40,6,-25
Cc1c(C(=O)N2CCN(Cc3ccc4c(c3)OCO4)CC2)sc2ncnc(N3CCN(c4ccccc4F)CC3)c12,36,58*,31,-20,-18,-24
CCn1c2ccccc2c2cc([N+](=O)[O-])ccc21,11,2,8,12,11,2
CN(C)CCCNc1ncnc2sc(-c3ccccc3)cc12,.,71*,-34,1,4,-21
CCc1noc(C)c1C(=O)N1CCSC1=Nc1cccc(Cl)c1C,33,30,-3,32,-12,14
Cc1ccc2c(c1)[C@@H]1[C@H](CO2)[C@H](c2ccccc2)[C@]2(C)C(=O)N[C@H](C)C(=O)N12,-2,5,2,17,13,-6
CC[n+]1c(/C=C/Nc2ccccc2)sc2ccccc21,92*,-3,6,-3,0,1
Cc1ccc(NN2C(=O)C=C(c3ccc(Cl)cc3)C2=O)cc1,99*,105*,19,4,-11,37
Cc1nc2c(N)nn(C)c2nc1C,-19,12,.,18,6,-14
COc1ccccc1-c1cc(C(F)(F)F)nc(N2CCCCC2)n1,-13,3,2,5,-5,6
